Consider 9 compounds from PubChem BioAssay (NCI).

Some test systems named below: SR leukemia; RPMI-8226 leukemia; OVCAR-8 ovarian; OVCAR-5 ovarian; OVCAR-4 ovarian; SK-OV-3 ovarian; IGROV1 ovarian; OVCAR-3 ovarian; HS 578T breast; NCI/ADR-RES ovarian; T-47D breast; BT-549 breast; MDA-MB-435 melanoma; SW-620 colon; MCF7 breast; HCT-116 colon; HCC-2998 colon; KM12 colon.
What all share (test): NCI-60 one-dose screen, 48 h (100 = growth as untreated, 0 = no growth, -100 = all killed)
Conditions in all cases: 10 µM unless noted

Molecules are shown by their SMILES. This is part of a sample that, as a whole, favours compounds with a hit. Of some 83,000 tested, about 20% had one in any assay.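 Interpretation: 100, growth as untreated; towards 0, rising growth inhibition; 0, no net growth; 0 to -100, cell death. Compounds scoring below 10 were considered active.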 A number with no mark means an inactive call. The source made the active and inactive calls.

In the case of `Cl/C(=N\Nc1ccccc1)c1ccccc1`, the growth in the assay with SR leukemia was 123%; with RPMI-8226 leukemia, 104%; in the assay on OVCAR-8 ovarian, 75.8%; in the assay with OVCAR-5 ovarian it was 99.1%; with OVCAR-4 ovarian it was 92.1%; with SK-OV-3 ovarian, 89.4%. Besides, the growth in the assay on IGROV1 ovarian was 85.6%; with OVCAR-3 ovarian it was 91.4%; with HS 578T breast it was 108%; in the assay on NCI/ADR-RES ovarian it was 82.9%; in the assay with T-47D breast, 89.9%; with BT-549 breast, 98.8%. The growth is 80.6% in the assay on MDA-MB-435 melanoma; 105% in the assay with SW-620 colon; 87.4% with MCF7 breast; 102% in the assay on HCT-116 colon; 102% with HCC-2998 colon.

As for `COc1ccc(C(=O)COc2ccc(/C=C3\Oc4ccc(Cl)cc4C3=O)cc2)cc1`, the growth with SR leukemia was -22.4% (active); in the assay on RPMI-8226 leukemia it was 181%; in the assay with OVCAR-8 ovarian, 76.6%; in the assay on OVCAR-5 ovarian it was 103%; in the assay on OVCAR-4 ovarian, 86.3%; with SK-OV-3 ovarian it was 98.7%. Moreover, the growth in the assay with IGROV1 ovarian was 32.9%; in the assay with OVCAR-3 ovarian it was 113%; in the assay with HS 578T breast it was 91.8%; in the assay on NCI/ADR-RES ovarian, 88.6%; in the assay on T-47D breast, 78.2%; in the assay on BT-549 breast, 98.1%. Besides, the growth in the assay with MDA-MB-435 melanoma is 106%; in the assay on SW-620 colon it was 83.6%; with MCF7 breast it was 47.1%; in the assay with HCT-116 colon, 23.6%; in the assay with HCC-2998 colon, 111%; in the assay on KM12 colon, 98.8%.

For the compound `Cc1ccccc1CCO`, the growth with SR leukemia is 88.7%; in the assay with RPMI-8226 leukemia, 108%; in the assay on OVCAR-8 ovarian, 100%; in the assay with OVCAR-5 ovarian it was 95.9%; with OVCAR-4 ovarian, 106%; with SK-OV-3 ovarian, 98%. The growth in the assay with IGROV1 ovarian is 95.4%; in the assay with OVCAR-3 ovarian, 106%; in the assay with HS 578T breast it was 100%; in the assay on NCI/ADR-RES ovarian, 101%; in the assay with T-47D breast it was 96.9%; with BT-549 breast, 95.1%. Further, the growth was 108% in the assay on MDA-MB-435 melanoma; 94.7% in the assay on SW-620 colon; 91.1% with MCF7 breast; 93.6% with HCT-116 colon; 92.6% with HCC-2998 colon; 109% with KM12 colon.

On to `COc1cc(OC)c(/C=C/C(=O)c2c(OC)cc(OC)cc2OC)c(OC)c1`, for which the growth is -11.9% (active) with SR leukemia; -6.66% (active) in the assay on RPMI-8226 leukemia; 17.6% in the assay with OVCAR-8 ovarian; 29.1% in the assay on OVCAR-5 ovarian; 47.6% in the assay with OVCAR-4 ovarian; 24.7% in the assay on SK-OV-3 ovarian. Further, the growth with IGROV1 ovarian is 30.1%; in the assay with OVCAR-3 ovarian, 6.92% (active); in the assay on HS 578T breast, 52.6%; in the assay on NCI/ADR-RES ovarian it was 12.3%; in the assay on T-47D breast, 13%; with BT-549 breast, 33.4%. Moreover, the growth was -34.8% (active) in the assay with MDA-MB-435 melanoma; 8.71% (active) in the assay on SW-620 colon; 19.5% in the assay with MCF7 breast; 8.7% (active) with HCT-116 colon; 30.3% in the assay on HCC-2998 colon; 9.29% (active) in the assay with KM12 colon.

On to `OC(c1cc(-c2ccccc2)nc2ccc(Cl)cc12)C1CCCCN1` (stereo unspecified), for which the growth is -25.8% (active) in the assay on SR leukemia; 13.1% in the assay on RPMI-8226 leukemia; 33.1% in the assay with OVCAR-8 ovarian; 58.8% with OVCAR-5 ovarian; 79% in the assay with OVCAR-4 ovarian; 89.1% with SK-OV-3 ovarian. The growth is 53.4% in the assay on IGROV1 ovarian; 67.5% with OVCAR-3 ovarian; 61.6% in the assay on HS 578T breast; 68.5% with NCI/ADR-RES ovarian; 19.9% in the assay on T-47D breast; 91.5% in the assay with BT-549 breast. Besides, the growth with MDA-MB-435 melanoma was 42.6%; in the assay with SW-620 colon, 21.2%; with MCF7 breast, -41% (active); in the assay on HCT-116 colon, 33.4%; in the assay with HCC-2998 colon, -87.7% (active); with KM12 colon, 6.52% (active).

As for `O=c1cc(-c2ccccc2)[nH]c2ccccc12`, the growth was 22.8% with SR leukemia; 22.4% with RPMI-8226 leukemia; 35% in the assay on OVCAR-8 ovarian; 50.6% with OVCAR-5 ovarian; 64.5% in the assay with OVCAR-4 ovarian; 37.5% in the assay with SK-OV-3 ovarian. Besides, the growth is -7.72% (active) in the assay with IGROV1 ovarian; -37.8% (active) in the assay on OVCAR-3 ovarian; 25.9% in the assay on HS 578T breast; -2.1% (active) in the assay with NCI/ADR-RES ovarian; 47.9% with T-47D breast; -12.2% (active) in the assay on BT-549 breast. Also, the growth in the assay with MDA-MB-435 melanoma is -16.8% (active); in the assay on SW-620 colon it was 29.8%; in the assay on MCF7 breast it was 15.6%; in the assay with HCT-116 colon it was 25.1%; with HCC-2998 colon, 18.5%; in the assay with KM12 colon, 12.7%.

Turning to `COc1ccc2nc3cc(Cl)ccc3c(N3CCN(c4nccc(NCc5ccccc5)n4)CC3)c2c1`, the growth in the assay on SR leukemia is 20.9%; in the assay on RPMI-8226 leukemia it was 63.2%; in the assay on OVCAR-8 ovarian, 71.4%; in the assay with OVCAR-5 ovarian, 106%; in the assay with OVCAR-4 ovarian, 67.3%; in the assay on SK-OV-3 ovarian it was 98.1%. For the same compound, the growth is 92% in the assay with IGROV1 ovarian; 63.3% with OVCAR-3 ovarian; 83.3% in the assay with HS 578T breast; 78.5% in the assay with NCI/ADR-RES ovarian; 41.8% in the assay with T-47D breast; 27.5% in the assay with BT-549 breast. For the same compound, the growth with MDA-MB-435 melanoma is 73.9%; in the assay on SW-620 colon, 68%; with MCF7 breast it was 24.6%; with HCT-116 colon it was 25.8%; with HCC-2998 colon, 84.3%; in the assay with KM12 colon, 77%.

On to `O=C1Nc2ccccc2C12CC(c1ccccc1)=NN2` (stereo unspecified), for which the growth in the assay with SR leukemia was -7.86% (active); in the assay with RPMI-8226 leukemia it was 47.3%; with OVCAR-8 ovarian, 70.5%; in the assay on OVCAR-5 ovarian it was 83.8%; with OVCAR-4 ovarian it was 77.2%; with SK-OV-3 ovarian it was 59.4%. The growth was 43% in the assay with IGROV1 ovarian; 39.6% in the assay on OVCAR-3 ovarian; 87.9% in the assay with HS 578T breast; 41.5% in the assay with NCI/ADR-RES ovarian; 60% with T-47D breast; 64.4% in the assay on BT-549 breast. Moreover, the growth with MDA-MB-435 melanoma was -24.9% (active); in the assay with SW-620 colon, 27.7%; in the assay with MCF7 breast, 19.1%; with HCT-116 colon, 29.4%; in the assay with HCC-2998 colon, 75.6%; with KM12 colon, 43.3%.

In the case of `CC[C@]12C=CCN3CC[C@@]4(c5ccc(OC)cc5N(C)[C@H]4[C@@](O)(C(=O)OC)[C@@H]1OC(=O)CCC(=O)N[C@@H](Cc1c[nH]c4ccccc14)C(=O)OC)[C@@H]32`, the growth is -43.1% (active) with SR leukemia; -33.4% (active) in the assay with RPMI-8226 leukemia; 93.9% in the assay on OVCAR-8 ovarian; 90.8% in the assay on OVCAR-5 ovarian; 89.9% in the assay on OVCAR-4 ovarian; 100% in the assay with SK-OV-3 ovarian. Also, the growth with IGROV1 ovarian was 101%; with OVCAR-3 ovarian it was 86.4%; in the assay with HS 578T breast, 79.4%; in the assay on NCI/ADR-RES ovarian, 105%; in the assay on T-47D breast, 67.8%; in the assay on BT-549 breast, 115%. For the same compound, the growth with MDA-MB-435 melanoma was 95.3%; in the assay on SW-620 colon, 96.4%; with MCF7 breast, 90%; in the assay on HCT-116 colon it was 100%; with HCC-2998 colon, 70.6%; with KM12 colon, 106%.
